# From PubChem BioAssay (Tox21)
# Results filed as inconclusive are left out. Calls of active or inactive are those of the source. Calls follow the shape of the dose curve; as a rule, active = well fitted activation curve with a large enough effect in the repeat runs; inconclusive = weak or mixed curves; inactive = flat fitted curve, though single readings scatter.
# Assay: A CellTox Green Cytotoxicity Assay to monitor cytotoxicity in HEK293 cells - 24 hour (AID 1224875); also: nearly all actives have a fitted effect of over 45% in size
# Conditions: CellTox Green fluorescence; series mostly up to 76.8 µM; activity change: at the top concentration
# Outline: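 HEK293 cells premixed with CellTox Green dye were seeded at 600 cells/well and left 5 h at 37 C/5% CO2 before pin transfer of 23 nL compound in DMSO. Fluorescence from dye bound to dead-cell DNA was read during 40 h treatment.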
# % is scaled to controls: 0 for no effect and ±100 for the full control effect.
row,SMILES,activity change
1,CC1(C)CC(OC(=O)CCCCCCCCC(=O)OC2CC(C)(C)NC(C)(C)C2)CC(C)(C)N1,"-4.42% [at 15.8 µM, stronger effect = higher value] (inactive)"
2,CC1(C)O[C@H]2CC(=O)OC[C@]23[C@H]2CC[C@@]4(C)[C@H](c5ccoc5)OC(=O)[C@H]5O[C@]54[C@]2(C)C(=O)C[C@@H]13,"3.71% [at 35.3 µM, stronger effect = higher value] (inactive)"
3,CC(N)CCCC(C)(C)O (stereo not drawn),"-13.7% [at 35.3 µM, stronger effect = higher value] (inactive)"
4,COC(=O)c1cccc(Cl)c1,0.822% (inactive)
5,CC(C)OC(=O)CCC(=O)OC(C)C,-5.63% (inactive)
6,CCN(CC)CCN,"-8.28% [at 35.3 µM, stronger effect = higher value] (inactive)"
7,CCOCCOCC,-0.978% (inactive)
8,C[C@H]1[C@@H](c2ccccc2)NC(=O)N1C,3.46% (inactive)
9,CN(C)CCN(C)CCO,-18.4% (inactive)
10,CN(C)CCOC(=O)C(c1ccccc1)C1(O)CCCC1 (stereo not drawn),"3.76% [at 35.3 µM, stronger effect = higher value] (inactive)"
11,CC1=C(C(=O)O)N2C(=O)[C@@H](NC(=O)[C@H](N)C3=CCC=CC3)[C@H]2SC1,"-11.3% [at 35.3 µM, stronger effect = higher value] (inactive)"
12,CC(=O)O[C@H]1C[C@@H]2CC[C@@]1(C)C2(C)C,5.89% (inactive)
13,Cc1ccc(C(C)NC(=O)[C@@H](NC(=O)OC(C)C)C(C)C)cc1 (stereo partly drawn),-4.89% (inactive)
